Bioassay records deposited in PubChem by The Scripps Research Institute Molecular Screening Center.
Compounds with a hit are over-represented: about 5.7% of the library has one in this group of screens.
AHR activator – human AHR activation; AHR-responsive luciferase reporter cells, luminescence; AID 2796; activation, % at 5 µM; P35869; 320,000 tested, 2.5% active; in the data active means activation above about 47%
DAX1 inh-1 – blocks DAX1 repression of SF-1 activated StAR promoter. HEK293T StAR-luciferase reporter, SF-1/DAX-1 repression relief. inhibition, % at 6.8 µM. 370,000 tested, 1.1% active;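 active means inhibition above the mean over all tested compounds plus 3 SD, cut at about 3.6% in these data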;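 further: higher inhibition means more luminescence from relief of DAX-1 repression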
hgDAF12 agonist – agonists of H. glycines DAF-12 nuclear receptor; HEK293 GAL4-hgDAF12 UAS-luciferase reporter, agonist luminescence; normalized to butyrate control; activation, % at 6.8 µM; 370,000 tested, 1.8% active; AID 687014;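 active means activation above a cutoff set at the mean of all screened compounds plus 3 SD, cut at about 10% in these data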
DAX1 inh-2 – NR0B1 (DAX1) inhibition; P51843; 340,000 tested, 0.99% active; HEK293 Gal4-DAX1 luciferase reporter, luminescence; AID 504766; inhibition, % at 6.75 µM;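 active means inhibition above the mean over all tested compounds plus 3 SD, cut at about 4.2% in these data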;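 further: inhibition shows as a rise in luminescence from relieved DAX1 repression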
Target sequence (P51843 207-470 limits assumed): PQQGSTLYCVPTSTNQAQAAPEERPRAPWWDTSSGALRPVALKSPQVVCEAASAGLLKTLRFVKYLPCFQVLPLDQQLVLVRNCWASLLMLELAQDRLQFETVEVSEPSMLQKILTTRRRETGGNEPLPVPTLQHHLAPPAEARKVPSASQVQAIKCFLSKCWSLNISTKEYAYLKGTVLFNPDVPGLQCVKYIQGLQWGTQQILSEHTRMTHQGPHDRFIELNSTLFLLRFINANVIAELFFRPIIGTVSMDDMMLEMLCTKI
ssDAF12 agonist – activators of S. stercoralis DAF-12 nuclear receptor; activation, % at 6.8 µM; HEK293 ssDAF-12/GRIP1 lit1-tk-luc reporter, luminescence; % of 3 µM dafachronic acid response; AID 652126; 370,000 tested, 1% active;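 active means activation above the mean over all tested compounds plus 3 SD, cut at about 0.9% in these data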
hcDAF12 agonist – activates DAF-12 receptor from parasite H. contortus; HEK293 hcDAF-12 lit1-tk-luc reporter, luminescence; 0% DMSO, 100% Δ7-dafachronic acid; activation, % at 6.8 µM; AID 652067; 370,000 tested, 1.4% active;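 active means activation above the mean of all tested compounds plus 3 SD, cut at about 5.5% in these data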
Large screens that a line does not name were inactive.

CCCc1cc(=O)oc2cc(C)cc(OCC(=O)NCc3ccccn3)c12	none
CC1(C(=O)NS(=O)(=O)c2ccc(Br)cc2)CCN1C(=O)CCC1CCCC1 (centres undefined)	none (no result: AHR activator, DAX1 inh-2)
Cc1cccc(NC(=O)Nc2ccc(C#N)cc2)n1	none
C[C@@H]1CN([C@H](C)CO)C(=O)CCCn2cc(nn2)CO[C@H]1CN(C)S(=O)(=O)c1cccs1	none (no result: AHR activator, DAX1 inh-2)
COC(=O)c1ccc(OC(C)C(=O)c2ccc(C)cc2)cc1 (centres undefined)	none
O=C(N/N=C/c1cc([N+](=O)[O-])ccc1O)c1c[nH]c2ccccc12	none
CCCCCC1CC(CC(=O)Nc2ccc([N+](=O)[O-])cc2)C(=O)O1 (centres undefined)	none
Cc1ccc(S(=O)(=O)N(C)C)cc1NC(=O)C(C)OC(=O)c1ccc2c(=O)n3c(nc2c1)CCC3 (centres undefined)	none (no result: AHR activator)
COc1ccc(NC(=O)NNS(=O)(=O)c2ccc(OC)c(OC)c2)c(OC)c1	none
O=c1c2c(-c3cccs3)csc2ncn1/N=C/c1ccc(OC(F)F)cc1	AHR activator 56
Nc1nc(Cl)nc2ncn(Cc3ccccc3)c12	hgDAF12 agonist 11.2
O=C(CN1CCN(c2ccccc2F)CC1)N1N=CCC1c1ccccc1 (centres undefined)	none
O=C(CCN1CCN(c2ccccc2)CC1)N/N=C/c1ccc([N+](=O)[O-])o1	none
COCCNC(=O)CN(C(=O)Cn1nnc2ccccc21)c1ccc(C)cc1	DAX1 inh-2 4.5
CC(C(=O)N1CCN(c2ccccc2)CC1)N1C(=O)C2CC=CCC2C1=O (centres undefined)	DAX1 inh-2 5.0
O=C(COc1cccc(F)c1)Nc1nc(-c2cccnc2)cs1	AHR activator 54
Cc1cc(C)c(C(N)=O)c(Nc2cccc3ccccc23)n1	AHR activator 52
Cc1ccc2ncccc2c1NS(=O)(=O)c1ccccc1	none
COc1cc2c(cc1NC(=O)C(C)Sc1ccc(NC(C)=O)cc1)oc1ccccc12 (centres undefined)	none
CCOP(=O)(OCC)C(O)c1cc(OC)c(OC)c(OC)c1 (centres undefined)	none
COc1ccc(NC(=O)C(c2cc3c(cc2[N+](=O)[O-])OCO3)N(C)Cc2ccccc2)cc1 (centres undefined)	hcDAF12 agonist 5.8
CC(=O)NC(CCc1ccc(Cl)c(Cl)c1)c1cccc(O)c(=O)c1 (centres undefined)	none (no result: AHR activator)
C=CCn1c(O)c(N=NC(=O)OC(C)(C)C)c2ccccc21	none
CN(CC(=O)N1CCN(c2ccccn2)CC1)S(=O)(=O)c1ccccc1	none
COc1ccc(C2=CC(=O)C[C@H](COCc3ccccc3)N(C(=O)OC(C)(C)C)O2)cc1	none (no result: AHR activator)
Cc1ccc(C(=O)CSc2nnc3ccccn23)c(C)c1	DAX1 inh-1 4.4, hgDAF12 agonist 10.7, hcDAF12 agonist 5.7
CCOc1ncccc1C(=O)Nc1cccc(-c2nnc3n2CCCCC3)c1	AHR activator 47.1
COc1ccccc1N1CCN(c2ccc([N+](=O)[O-])cn2)CC1	none
CCn1c2ccccc2c2cc(NC(=O)COC(=O)c3cccc(F)c3F)ccc21	none (no result: AHR activator, DAX1 inh-2)
Cc1csc2nc(SCC(=O)N3CCN(c4ccccc4)CC3)[nH]c(=O)c12	none
CCCN(CCC)CC(=O)Nc1cccc2c1OCO2	none
Cc1cc(-c2n[nH]c(=S)o2)c(C)n1-c1ccccc1	DAX1 inh-1 4.0 (no result: DAX1 inh-2)
COc1ccc(N=Cc2oc3ccc4ccccc4c3c2O)cc1	AHR activator 57.9, ssDAF12 agonist 1.2
Cc1ccc(-c2nn[nH]n2)cc1	ssDAF12 agonist 1.1
Cn1ccc(NC(=O)c2ccc(Cl)cc2Cl)n1	DAX1 inh-1 3.9
O=C1c2ccccc2/C(=C\c2ccc(Br)nc2)N1c1ccccc1	none (no result: AHR activator, DAX1 inh-2)
CCOc1cc(C(=O)Nc2cccnc2)cc(OCC)c1OCC	AHR activator 73, ssDAF12 agonist 1.2
CCC/C=N/Nc1nc2ccccc2s1	none
Clc1ccc(CSc2cc3c(nn2)-c2ccccc2CC3)cc1	AHR activator 47
COc1ccc(OC)c(NC(=O)C23CCC(C)(C(=O)O2)C3(C)C)c1 (centres undefined)	none
COc1cc2c(cc1OC)C(NC(=O)C(F)(F)F)CNC2=O (centres undefined)	hgDAF12 agonist 12.6
S=C(Nc1ccc(-c2nc3ccccc3[nH]2)cc1)Nc1cccnc1	hgDAF12 agonist 11
Brc1ccc(-c2nc(-c3ccncc3)no2)o1	none
COc1ccc(CN2CCNC(=O)C2CC(=O)N(C)CCC2CCOCC2)c(OC)c1 (centres undefined)	none
O=C(Nc1cccnc1)/C(N=Nc1cccnc1)=C(\O)c1ccccc1	AHR activator 61
C(=NN=Cc1c[nH]c2ccccc12)c1c[nH]c2ccccc12	hcDAF12 agonist 6.1 (no result: AHR activator)
Cc1cccc(OCC(=O)NNC(=O)Nc2cccc(Cl)c2)c1C	none
O=C(c1ccc([N+](=O)[O-])cc1)N1CCOCC1	ssDAF12 agonist 8.9 (no result: AHR activator)
Cc1ccc2nc(-c3cccc(Cl)c3)c(Cc3ccccc3)n2c1	DAX1 inh-1 4.2, hgDAF12 agonist 12 (no result: AHR activator, DAX1 inh-2)
NC(=O)Nc1cccc2ccccc12	ssDAF12 agonist 1.7
CCCc1nc2ccccc2c(=O)n1/N=C/c1c(C)[nH]n(-c2ccc(C)cc2)c1=O	AHR activator 59
COc1cccc(CNC(=O)CCSCc2ccccc2F)c1	none
Cc1cccc(NC(=O)c2cc(Cl)nc3ccccc23)c1	AHR activator 62
O=C(CSc1nc2ccccc2o1)N1N=C(c2cccs2)CC1c1ccc(F)cc1 (centres undefined)	none
Cc1ccc(/C=N/Nc2ccccn2)s1	AHR activator 49, hgDAF12 agonist 11
CCOc1ccc(S(=O)(=O)N2CCCC(C(=O)NCc3ccncc3)C2)cc1 (centres undefined)	none
C[C@H]1COc2cc(Br)ccc2S(=O)(=O)N1Cc1cn(Cc2ccc(Br)cc2)nn1	none (no result: AHR activator, DAX1 inh-2)
CCCc1ccc(-c2cc(NC(=O)Cc3c[nH]c4ccccc34)ccc2Nc2cccnc2)cc1	none (no result: AHR activator, DAX1 inh-2)
O=c1c2ccccc2sc2ccccc12	none (no result: AHR activator)
CCC1CCCCN1C(=O)CSc1nnc(-c2ccco2)o1 (centres undefined)	ssDAF12 agonist 1.0
CC1=C(C(=O)Nc2ccc(C)cc2C)C(c2ccc(Cl)cc2)n2nc(C(=O)OC(C)C)nc2N1 (centres undefined)	DAX1 inh-2 4.4
N#CCc1nn(Cc2ccc(F)cc2)c(=O)c2ccccc12	none
COc1cc(CO)ccc1OCc1ccc(Cl)nc1	hgDAF12 agonist 11, ssDAF12 agonist 1.3
OCC1CCCN(C(=S)Nc2ccc(Nc3ccccc3)cc2)C1 (centres undefined)	hgDAF12 agonist 16, DAX1 inh-2 5.7
CC(=O)Nc1ccc(Nc2ccc3c4c(cc(=O)n3C)-c3ccccc3C(=O)c24)cc1	none
COc1ccc(-c2noc(COC(=O)c3ccco3)n2)cc1OC	none
Cc1ccc(NC(=O)Nc2ncnc3nc[nH]c23)cc1	hgDAF12 agonist 12.2
